Experimental data from PubChem BioAssay AID720540 (National Center for Advancing Translational Sciences (NCATS), 2013).
In all, about 1,300 compounds went through this assay and about 460 (35%) were called active. About 39% were inconclusive and are not listed. Calls follow the shape of the dose curve; as a rule, active = well fitted inhibition curve with a large enough effect; inconclusive = small, poorly fitted or top-dose-only effect; inactive = flat fitted curve, though single readings scatter. Some of the results follow.

biological target: Protein phosphatase EYA2 (Homo sapiens) (UniProt O00167); experiment: qHTS for Inhibitors of the Phosphatase Activity of Eya2: Confirmatory Assay for Cherry-picked Compounds; conditions: purified EYA2 phosphatase activity, qHTS confirmation; series mostly up to 46.1 µM; also: nearly all actives have a fitted effect of over 65% in size
How it was run: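 Eya2 (0.2 uM working solution) preincubated 10 min at room temperature with compound in pH 7.5 HEPES buffer with MgCl2, BSA, DTT. OMFP added (50 uM working solution), 10 min more; fluorescence 485/525 nm, normalized to EGTA and DMSO.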
Potency is read from the fitted curve at half-maximal effect.

Chain of Protein phosphatase EYA2 (Homo sapiens) (O00167 whole entry, looked up): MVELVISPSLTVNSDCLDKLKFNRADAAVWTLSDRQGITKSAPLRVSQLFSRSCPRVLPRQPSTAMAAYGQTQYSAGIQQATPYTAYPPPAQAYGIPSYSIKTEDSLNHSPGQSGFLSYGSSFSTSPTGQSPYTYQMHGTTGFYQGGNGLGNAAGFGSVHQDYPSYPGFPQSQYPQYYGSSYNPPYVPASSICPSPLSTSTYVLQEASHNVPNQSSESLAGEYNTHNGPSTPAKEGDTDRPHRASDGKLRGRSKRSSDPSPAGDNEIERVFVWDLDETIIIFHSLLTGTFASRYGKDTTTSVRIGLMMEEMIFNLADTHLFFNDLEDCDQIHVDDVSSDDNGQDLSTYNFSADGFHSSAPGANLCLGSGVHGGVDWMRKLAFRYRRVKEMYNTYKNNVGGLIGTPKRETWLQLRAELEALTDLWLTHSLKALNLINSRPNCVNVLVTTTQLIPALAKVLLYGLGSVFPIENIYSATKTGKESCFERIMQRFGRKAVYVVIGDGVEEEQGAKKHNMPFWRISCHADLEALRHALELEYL

Row | SMILES | Potency
1 | COc1ccc(N(CC(=O)Nc2nc3ccc(C)cc3s2)S(=O)(=O)c2c(C)nn(C)c2C)cc1 | inactive
2 | CCCOc1ccc(C2C3=C(Nc4nc(N)[nH]c(=O)c42)c2ccccc2C3=O)cc1 (stereo unspecified) | 3.38 µM (active)
3 | O=C1C(N2CCOCC2)=Cc2cccc3cccc1c23 | 19 µM (active)
4 | CCOC(=O)C1CCCN(C2=C(NS(=O)(=O)c3ccc(Br)cc3)C(=O)c3ccccc3C2=O)C1 (stereo unspecified) | 9.53 µM (active)
5 | CCC(=O)c1cn(CC(=O)Nc2c(C)cccc2C)c2ccccc12 | inactive
6 | COc1ccccc1C(=O)Nc1c[nH]c(=O)[nH]c1=O | inactive
7 | Cc1cc(C)c(C#N)c(Sc2nnnn2-c2ccccc2)n1 | inactive
8 | Nc1ccccc1C(=O)NNc1c2ccccc2nc2ccccc12 | 8.49 µM (active)
9 | COc1ccc(/C=C2\CCc3ccccc3C2=O)cc1CN1CCOCC1 | inactive
10 | Oc1ccc(-c2nc3c4c(ncn3n2)-c2ccccc2CC42CCCC2)cc1 | inactive
11 | Cc1cccc(S(=O)(=O)C(C#N)c2nc3ccccc3nc2N2CCOCC2)c1 (stereo unspecified) | inactive
12 | Cc1nc(COC(=O)c2c(C)nn(-c3ccccc3)c2C)cs1 | inactive
13 | CCC(C)C(CO)NC(=O)/C=C/[C@H]1O[C@@H](n2cnc3c(NC(=O)c4ccccc4)ncnc32)[C@H](O)[C@@H]1O (stereo partly specified) | inactive
14 | COc1ccc2cc(C(=O)N3CCN(c4ccc(F)cc4)CC3)[nH]c2c1 | inactive
15 | CCCCC(=O)NC(c1cccc([N+](=O)[O-])c1)c1ccc2cccnc2c1O (stereo unspecified) | 4.26 µM (active)
16 | Cc1ccc(/C=C/C(=O)Nc2ccc(N(C)C)cc2)o1 | 19 µM (active)
17 | O=C(CN1C(=O)/C(=C/c2ccco2)SC1=S)Nc1ccc(C(=O)O)c(O)c1 | 16.9 µM (active)
18 | COCCN(Cc1cc2cc3c(cc2nc1Cl)OCO3)C(=O)Nc1ccc(OC)cc1 | inactive
19 | COc1ccc(C(CCNCc2ccc(N(C)C)cc2)C(C)C)cc1 (stereo unspecified) | 8.49 µM (active)
20 | NC(N)=Nc1nc2cc([N+](=O)[O-])ccc2o1 | inactive
21 | CCCC[C@@]1(C2CCCC2)Cc2cc(OCC(=O)O)c(Cl)c(Cl)c2C1=O | inactive

Row | SMILES | Potency
22 | COc1ccc(NC(=O)c2cc(-c3ccco3)nc3ccccc23)cn1 | inactive
23 | COc1ccc(C(=O)Nc2ccc3nc(C)sc3c2)cc1S(=O)(=O)N1CCOCC1 | 16.9 µM (active)
24 | CCN1CCN(c2ncnc3scc(-c4ccc(C)cc4)c23)CC1 | inactive
25 | CCc1ccc(N=C2NC(=O)/C(=C/c3cc(OC)c(O)c(OC)c3)S2)cc1 | 19 µM (active)
26 | CN(Cc1ccccc1F)c1nc(-c2cccnc2)nc2ccccc12 | inactive
27 | O=C(N[C@@H]1CC[C@H](CCn2cc(-c3ccccn3)nn2)O[C@@H]1CO)c1ccncc1 | 19 µM (active)
28 | CCc1ccc2oc(-c3ccc(OC)cc3)cc(=Nc3c(C)n(C)n(-c4ccccc4)c3=O)c2c1 | 16.9 µM (active)
29 | O=C(CCCl)Nc1cccc2cccnc12 | 15.1 µM (active)
30 | O=C(O)c1ccccc1NC(c1ccccc1)c1ccc2cccnc2c1O (stereo unspecified) | 3.38 µM (active)
31 | CCN(CC)c1ccc(N=Cc2cc(Br)ccc2O)cc1 | inactive
32 | CCOC(=O)c1nn2c(C(F)(F)F)cc(-c3ccc(OC)cc3)nc2c1Br | 12 µM (active)
33 | COC(=O)c1ccccc1NC1=C/C(=N\S(=O)(=O)c2cccs2)c2ccccc2C1=O | 1.69 µM (active)
34 | CC(=O)NC(c1ccc(Cl)cc1)c1ccc2cccnc2c1O (stereo unspecified) | 2.13 µM (active)
35 | Cc1cc(NS(=O)(=O)c2ccc(NC(=O)c3cnc(Cl)c(Cl)c3)cc2)nc(C)n1 | 2.39 µM (active)
36 | Cc1cccc(N2CCN(C(=O)C3COc4ccccc4O3)CC2)c1C (stereo unspecified) | inactive
37 | CCC(=O)N1c2ccc(S(=O)(=O)N3CCN(c4ccc([N+](=O)[O-])cc4)CC3)cc2CC1C (stereo unspecified) | inactive
38 | COc1ccc(C(=O)Oc2ccc(=O)n(-c3ccccc3)n2)cc1 | 8.49 µM (active)
39 | CN(C)c1ccc(C2C=Cc3ccccc32)c2ccccc12 (stereo unspecified) | 9.53 µM (active)
40 | CN(C)c1ccc(/C=C2\C=Cc3ccccc32)cc1 | 6.01 µM (active)
41 | CC(C)(C)C(=O)[C@H]1[C@H](c2ccccc2)[C@@]2(N=C(c3ccccc3)OC2=O)C2c3ccccc3C=NN21 (stereo partly specified) | inactive
42 | CCc1nnc(NS(=O)(=O)c2ccc(NCc3cc(Cl)cc(Cl)c3O)cc2)s1 | 2.39 µM (active)

Row | SMILES | Potency
43 | CCOC(=O)c1ccc(NC(=S)N2CCN(CCN=CC3=C(O)CC(c4ccccc4)CC3=O)CC2)cc1 (stereo unspecified) | inactive
44 | Oc1[nH]c2ccccc2c1N=Nc1nc2ccccc2s1 | inactive
45 | CCN(Cc1cccc(S(=O)(=O)O)c1)c1ccc(C(=C2C=CC(=[N+](CC)Cc3cccc(S(=O)(=O)O)c3)C=C2)c2ccc(O)cc2S(=O)(=O)O)cc1 | 6.01 µM (active)
46 | O=C(Nc1nncs1)c1cc(-c2ccco2)nc2ccccc12 | 19 µM (active)
47 | NC(=O)C1CCN(c2oc(-c3cccs3)nc2S(=O)(=O)c2ccc(Br)cc2)CC1 | inactive
48 | CN(C)c1ccc(/C=C2\CCc3cc(N)ccc32)cc1 | 8.49 µM (active)
49 | CCn1c(SCC(=O)N2CCN(c3ccccc3)CC2)nc2c(c1=O)SC(C)C2 (stereo unspecified) | inactive
50 | O=C(C[n+]1ccccc1)c1ccc(O)c(O)c1 | inactive
51 | OC(c1ccc(Cl)cc1)c1nccc2ccccc12 (stereo unspecified) | inactive
52 | Cn1c2ccccc2c2nnc(SCC(=O)Nc3cccc(O)c3)nc21 | 13.5 µM (active)
53 | O=C1/C(=C/C=C/c2ccco2)SC(=S)N1NS(=O)(=O)c1ccccc1 | 7.57 µM (active)
54 | CCOC(=O)Cc1nnc(NC(=O)CSc2nnc3c4ccccc4n(C)c3n2)s1 | 16.9 µM (active)
55 | Cc1ccc(C(=O)CSc2nnc(CNc3nc(-c4ccccc4)cs3)n2C)cc1 | 7.57 µM (active)
56 | Cc1cc(C)c2c(/C=C/c3ccc(N(C)C)cc3)ccnc2c1 | 9.53 µM (active)
57 | COc1ccc(N2CCN(Cc3cc4c(cc3Br)OCCO4)CC2)cc1 | 15.1 µM (active)
58 | CCCC(=O)NC(c1ccc(OC)c(OC)c1)c1cc(Cl)c2cccnc2c1O (stereo unspecified) | 2.69 µM (active)
59 | COc1ccc(CNC(=O)C2CCN(S(=O)(=O)c3ccc4nc5c(c(C(=O)O)c4c3)CCCC5)CC2)cc1 | 15.1 µM (active)
60 | CCOc1cccc(CN2CCC(CCC(=O)NC3CC3)CC2)c1O | inactive
61 | CC(=O)Nc1ccc(S(=O)(=O)N2C3CCCC2CC(NC(=O)C2CCCCC2)C3)cc1 (stereo unspecified) | inactive
